From ChEMBL document CHEMBL5308504, “Tm Shift (DSF) assay results for EUbOPEN Chemogenomics Library” (2023)

Target: Bromodomain-containing protein 4 (Homo sapiens) (UniProt O60885)
Settings: Compound concentration 20.0 uM, Protein concentration 2.0 uM, Result type QC Liability

Going from CC(=O)Oc1ccc2c(c1)[C@@]1(C)CCC[C@](C)(C(=O)OC(=O)[C@@]3(C)CCC[C@]4(C)c5cc(OC(C)=O)ccc5CC[C@@H]34)[C@@H]1CC2 to Cn1cc(NC(=O)c2ccc3nc4n(c3c2)CCCNC4=O)nc1C(=O)NC1CCCC1, the ΔTm rises from -2.81 °C to -1.16 °C.

Compared with CN(C)C(=O)Cn1cc(-c2ccc(-c3cncc4ccccc34)cc2)cn1, COc1cc2ncnc(Nc3ccc4c(cnn4Cc4ccccc4)c3)c2cc1OC is higher in ΔTm: -2.19 °C for the first, -0.65 °C for the second.

Going from CC(C)(c1ccc(OCc2cccc(COc3ccc(C(=N)N)cc3)c2)cc1)c1ccc(O[C@@H]2O[C@H](C(=O)O)[C@@H](O)[C@H](O)[C@H]2O)cc1 to CCO[C@@H](Cc1ccc(OCCc2ccc(OS(C)(=O)=O)cc2)cc1)C(=O)O, the ΔTm falls from 0.58 °C to -0.9 °C.

First: CC#CC(=O)N1CCN(c2nc(-c3ccc(Oc4ccccc4)cc3)c(C(N)=O)s2)CC1
Second: Cc1cccc(-c2nn3c(c2-c2ccnc4ccc(C(N)=O)cc24)CCC3)n1
The ΔTm of the first is lower: -3.96 °C for the first, -2.31 °C for the second.

First: COc1cc(-c2cc([C@H](O)C3CC3)n3ncnc(N)c23)ccc1CO
Second: COc1cc2ncnc(N[C@H](C)c3ccccc3)c2cc1OC1CCN(S(C)(=O)=O)CC1
The ΔTm of the first is higher: 0.22 °C for the first, -3.35 °C for the second.

First: Cc1nccc(COC(=O)N2C[C@@H]3[C@@H](CNC(=O)c4ccc5[nH]nnc5c4)[C@@H]3C2)n1
Second: CC(=O)Nc1cccc(-n2c(=O)n(C3CC3)c(=O)c3c(Nc4ccc(I)cc4F)n(C)c(=O)c(C)c32)c1
The ΔTm of the first is lower: -4.78 °C for the first, -2.35 °C for the second.

Compound N=C(N)NCCC[C@H](NC(=O)CC1(CC(=O)N2CCN(C(c3ccccc3)c3ccccc3)CC2)CCCC1)C(=O)NCc1ccccc1 has a ΔTm of -0.62 °C.
